Our source for the growth values is PubChem BioAssay (NCI).

This is part of a sample that, as a whole, favours compounds with a hit. Of some 83,000 tested, about 20% had one in any assay.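 How to read the values: 0–100, growth inhibition (40 = 60% inhibited); 0, no net growth; -100 to 0, cell death (-40 = 40% of starting cells died; -100 = all dead).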 Values without a mark were called inactive. Activity calls are given as the source filed them. Rule for the calls: active = growth percent below 10; inactive = the rest.

The first test has as its system NCI-H460 lung. Nature of the test: NCI-60 one-dose screen, 48 h (100 = growth as untreated, 0 = no growth, -100 = all killed). Particulars: 10 µM unless noted.
On to `COc1ccc(-c2cnc3ccnn3c2-c2cc(OC)c(OC)c(OC)c2)cc1`, for which the growth is 11.1%.
Still for that read-out and setting: for `COc1cc2cc(C(=O)Nc3ccccc3)c(N)nc2cc1OC` the value was -40.2% (active); for `O=C(C=P(c1ccccc1)(c1ccccc1)c1ccccc1)CCl`, -11.9% (active).
Same read-out and setting: for `CCCCCCCCCCCCCCCCS(=O)(=O)Nc1cc(C(=O)NN)cc(C(=O)NN)c1` the value was 95.6%.
With `COS(=O)(=O)CCN(CCOS(C)(=O)=O)S(C)(=O)=O`, the growth is 101%.
Consider `CCn1c(CN2CCN(Cc3ccccc3)CC2)nc2cc(NC(=O)c3cccs3)ccc21`, for which the growth is -69.9% (active).
Take `CC(=O)c1ccc(-n2c(-c3cc(-c4ccsc4)n[nH]3)n[nH]c2=S)cc1`: the growth was 105%.
Take `CCN(CC)Cc1cc(Nc2ccnc3cc(Cl)ccc23)cc(-c2ccc(Cl)cc2)c1O`: the growth was 3.23% (active).
As to `O=C(NCC(c1ccsc1)N1CCCCCC1)c1ccc(C(F)(F)F)cc1` (stereo not given), the growth was 100%.
Still for that read-out and setting: for `COc1cc(NC(C)CCCN)c2ncccc2c1Oc1ccc(Cl)cc1` (stereo not given) the value was 83.8%.
Same read-out and setting: for `O=C(c1ccccc1)N(CCCCl)C(=O)N(CCCCl)C(=O)c1ccccc1` the value was 108%.
Same read-out and setting: the value for `COc1ccc(C2=CC(c3ccc(OC)cc3Br)N3C=CSC3=N2)cc1` (stereo not given) was 90.6%; that for `CC(=O)c1nn(-c2ccccc2)/c(=N\N=C\c2coc3ccc(F)cc3c2=O)s1` was 102%.
With `O=C(c1ccc(C(F)(F)F)c(Cl)c1)N(Cc1ccc(Cl)cc1)c1ccc(-c2cc(C(F)(F)F)[nH]n2)c(O)c1`, the growth is 6.77% (active).
On the same count and under the same terms, the value for `C/C(=N\OC(=O)Nc1cccc(Cl)c1)c1ccccc1` was 105%.
Still for that read-out and setting: the value for `C/C(=C\C(=N\N=C(N)N)c1ccc(Cl)cc1)c1ccc(Cl)cc1` was -66.8% (active); that for `O=C(NO)c1ccc(NCc2csc3ccccc23)cc1` was 39.8%; that for `C#CC[C@@H]1C[C@]2(C)[C@H]3CC=C4[C@H]5CC(C)(C)CC[C@]5(C(=O)NCCCCN)CC[C@@]4(C)[C@]3(C)CC[C@H]2C(C)(C)[C@H]1OC(C)=O` was -27.6% (active).
On the same count and under the same terms, the value for `Oc1ccc(Cl)cc1-c1cc(-c2ccccc2Cl)[nH]n1` was 37.1%; that for `CC1C2CCC(C2)C1COCCOCCO` (stereo not given) was 112%; that for `O=C1C(Cl)=C(N/N=c2/[nH][nH]/c(=N/NC3=C(Cl)C(=O)c4ccccc4C3=O)c3ccccc23)C(=O)c2ccccc21` was 81.4%.
As to `COc1ccc(/C=c2\c(=O)n(-c3ccccc3)c3nn4c(n23)=NNC42CCCCC2)cc1`, the growth is 101%.
On to `CCNC(=S)N(Cc1ccccc1)Cc1ccccc1`, for which the growth is 131%.
Same read-out and setting: the value for `N#CC1=C(N)Oc2nc[nH]c(=O)c2C1c1cccs1` (stereo not given) was 106%; that for `CCN(C(=O)Nc1cccc2ccccc12)c1ccccc1` was 115%.
As for `COc1ccc(-c2nc(-c3cc(OC)cc(OC)c3)[nH]c2-c2ccc(OC)cc2)cc1`, the growth was 48%.

For a further test, the system named is HOP-92 NSCLC. Described as above. Particulars: 10 µM unless noted.
Turning to `CCOC(=O)c1ccc(N(CCC(=O)O)C(C)=O)cc1`, the growth is 96.2%.
Consider `Nc1c(C(=O)Nc2cccc(Cl)c2)sc2ncc(Br)cc12`, for which the growth is 78.5%.
Still for that read-out and setting: the value for `CSC(=S)N/N=C(\C)c1ccccn1` was 31.3%; that for `CC(=O)O[C@H]1[C@H](CC#CC#CC[C@@H]2C[C@]3(C)[C@H]4CC=C5[C@H]6[C@@H](C)[C@H](C)CC[C@]6(C(=O)NCCCCCCCCN)CC[C@@]5(C)[C@]4(C)CC[C@H]3C(C)(C)[C@H]2OC(C)=O)C[C@]2(C)[C@H]3CC=C4[C@H]5[C@@H](C)[C@H](C)CC[C@]5(C(=O)NCCCCCCCCN)CC[C@@]4(C)[C@]3(C)CC[C@H]2C1(C)C` was 92.3%; that for `CC(C)COC(=O)NC(C)(C)C` was 98.9%.
The same measure, in the same setting: for `CCC(=O)NC(O)C(Cl)(Cl)C(C)Cl` (stereo not given) the value was 88.1%; for `C#CCNC(=S)N/N=C(\C)c1ccccn1`, 52.4%.
Still for that read-out and setting: for `COc1ccc(-c2nnc(SCC(=O)Nc3ccc(C(=O)/C=C/c4ccc(Cl)cc4)cc3)n2-c2ccccc2)cc1` the value was 105%; for `CC1CCN(Cc2ccc(NC(=O)c3cc4ccc5cccnc5c4[nH]3)cc2)CC1`, 63.7%.
For `CC(C)N1CCN(c2ccncc2S(=O)(=O)N2CCN(C)CC2)CC1`, the growth was 108%.
Still for that read-out and setting: for `O=C(/C=C/c1ccccc1)n1c(-c2ccccc2)nc2ccccc21` the value was 91.6%; for `COC1CC(N)C2OC(c3ccccc3)OCC2O1` (stereo not given), 136%.
The same measure, in the same setting: the value for `COc1cccc(NC(=O)[C@H](C(C)C)n2c(=O)[nH]c3ccccc3c2=O)c1` was 110%.
In the case of `COc1ccc(-c2cnc3ccnn3c2-c2cc(OC)c(OC)c(OC)c2)cc1`, the growth was 103%.
On the same count and under the same terms, for `COc1cc2cc(C(=O)Nc3ccccc3)c(N)nc2cc1OC` the value was -11.4% (active).
As to `O=C(C=P(c1ccccc1)(c1ccccc1)c1ccccc1)CCl`, the growth was -51.7% (active).
Same read-out and setting: the value for `CCCCCCCCCCCCCCCCS(=O)(=O)Nc1cc(C(=O)NN)cc(C(=O)NN)c1` was 92.2%; that for `COS(=O)(=O)CCN(CCOS(C)(=O)=O)S(C)(=O)=O` was 89.1%; that for `CCn1c(CN2CCN(Cc3ccccc3)CC2)nc2cc(NC(=O)c3cccs3)ccc21` was -72.3% (active).
The same measure, in the same setting: the value for `CC(=O)c1ccc(-n2c(-c3cc(-c4ccsc4)n[nH]3)n[nH]c2=S)cc1` was 89.9%.
As to `CCN(CC)Cc1cc(Nc2ccnc3cc(Cl)ccc23)cc(-c2ccc(Cl)cc2)c1O`, the growth is -8.91% (active).
Same read-out and setting: the value for `O=C(NCC(c1ccsc1)N1CCCCCC1)c1ccc(C(F)(F)F)cc1` (stereo not given) was 99%.
For `COc1cc(NC(C)CCCN)c2ncccc2c1Oc1ccc(Cl)cc1` (stereo not given), the growth was 43.4%.
The same measure, in the same setting: the value for `O=C(c1ccccc1)N(CCCCl)C(=O)N(CCCCl)C(=O)c1ccccc1` was 70.1%; that for `COc1ccc(C2=CC(c3ccc(OC)cc3Br)N3C=CSC3=N2)cc1` (stereo not given) was 77.4%.
Regarding `CC(=O)c1nn(-c2ccccc2)/c(=N\N=C\c2coc3ccc(F)cc3c2=O)s1`, the growth was 90.6%.
On the same count and under the same terms, the value for `O=C(c1ccc(C(F)(F)F)c(Cl)c1)N(Cc1ccc(Cl)cc1)c1ccc(-c2cc(C(F)(F)F)[nH]n2)c(O)c1` was -15.6% (active); that for `C/C(=N\OC(=O)Nc1cccc(Cl)c1)c1ccccc1` was 132%; that for `C/C(=C\C(=N\N=C(N)N)c1ccc(Cl)cc1)c1ccc(Cl)cc1` was -77% (active).
On the same count and under the same terms, for `O=C(NO)c1ccc(NCc2csc3ccccc23)cc1` the value was 71.7%.
Same read-out and setting: the value for `C#CC[C@@H]1C[C@]2(C)[C@H]3CC=C4[C@H]5CC(C)(C)CC[C@]5(C(=O)NCCCCN)CC[C@@]4(C)[C@]3(C)CC[C@H]2C(C)(C)[C@H]1OC(C)=O` was 2.98% (active); that for `Oc1ccc(Cl)cc1-c1cc(-c2ccccc2Cl)[nH]n1` was 20.6%.
For `CC1C2CCC(C2)C1COCCOCCO` (stereo not given), the growth was 105%.
With `O=C1C(Cl)=C(N/N=c2/[nH][nH]/c(=N/NC3=C(Cl)C(=O)c4ccccc4C3=O)c3ccccc23)C(=O)c2ccccc21`, the growth was 117%.
Turning to `COc1ccc(/C=c2\c(=O)n(-c3ccccc3)c3nn4c(n23)=NNC42CCCCC2)cc1`, the growth was 94.1%.
Consider `CCNC(=S)N(Cc1ccccc1)Cc1ccccc1`, for which the growth is 76.7%.
Turning to `N#CC1=C(N)Oc2nc[nH]c(=O)c2C1c1cccs1` (stereo not given), the growth was 102%.
Turning to `CCN(C(=O)Nc1cccc2ccccc12)c1ccccc1`, the growth was 96.3%.
Take `COc1ccc(-c2nc(-c3cc(OC)cc(OC)c3)[nH]c2-c2ccc(OC)cc2)cc1`: the growth was 23.7%.
